# Source: PubChem (The Scripps Research Institute Molecular Screening Center)
# Only some compounds are listed: those with a hit (about 1.8% of all), similar ones and a draw of the others.
# PME-1 inh: PME-1 (human) inhibition. inhibition, % at 5.9 µM. 320,000 tested, 0.53% active. recombinant PME-1, FP-Rh probe fluorescence polarization. Q9Y570. AID 2130;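 active means inhibition above the campaign mean of all compounds plus 3 SD, cut at about 26% in these data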;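 further: competitive labeling of PME-1 active site by serine hydrolase directed probe; 0% = PME-1 with DMSO and 100% = wells lacking PME-1 enzyme; inhibitors block probe labeling so polarization falls and inhibition rises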
# Target sequence (Q9Y570 whole entry, looked up): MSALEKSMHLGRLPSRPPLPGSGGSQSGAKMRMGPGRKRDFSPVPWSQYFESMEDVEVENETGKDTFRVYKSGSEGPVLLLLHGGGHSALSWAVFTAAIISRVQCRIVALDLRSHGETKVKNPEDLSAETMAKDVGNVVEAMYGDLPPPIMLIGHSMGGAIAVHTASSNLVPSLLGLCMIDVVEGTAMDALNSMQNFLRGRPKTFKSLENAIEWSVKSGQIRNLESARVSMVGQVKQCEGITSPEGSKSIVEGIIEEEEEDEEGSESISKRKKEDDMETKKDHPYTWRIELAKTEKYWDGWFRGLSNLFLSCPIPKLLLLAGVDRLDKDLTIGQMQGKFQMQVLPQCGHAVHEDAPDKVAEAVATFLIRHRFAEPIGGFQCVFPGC
# PAD4 inh: PAD4 (human) enzyme inhibition | Q9UM07 | recombinant PAD4, RCA probe fluorescence polarization | inhibition, % at 6.36 µM | 330,000 tested, 0.41% active;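 active means percent inhibition above a cutoff equal to the mean of all tested compounds plus 3 SD, cut at about 15% in these data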;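 further: 0% = PAD4 with RCA probe and DMSO and 100% = probe without PAD4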
# Fam108B inh: Fam108B inhibition, counter-screen for RBBP9 inhibitors. inhibition, % at 9.51 µM. recombinant Fam108B, FP-Rh probe fluorescence polarization. 300,000 tested, 0.33% active;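 active means inhibition above the screen mean inhibition plus 3 SD, computed separately per campaign, cut at about 18% in these data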;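 further: inhibitors lower polarization as less probe binds the enzyme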
# LYPLA2 inh: blocks human lysophospholipase 2, a PME1 counter-screen. inhibition, % at 5.9 µM. 320,000 tested, 0.38% active. recombinant LYPLA2, FP-Rh probe fluorescence polarization. AID 2177;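 active means inhibition above the screen-wide mean plus 3 SD, limit set per campaign, cut at about 26% in these data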;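 further: 0% = LYPLA2 with DMSO and 100% = wells lacking LYPLA2 enzyme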
# Target sequence (O95372 whole entry, looked up): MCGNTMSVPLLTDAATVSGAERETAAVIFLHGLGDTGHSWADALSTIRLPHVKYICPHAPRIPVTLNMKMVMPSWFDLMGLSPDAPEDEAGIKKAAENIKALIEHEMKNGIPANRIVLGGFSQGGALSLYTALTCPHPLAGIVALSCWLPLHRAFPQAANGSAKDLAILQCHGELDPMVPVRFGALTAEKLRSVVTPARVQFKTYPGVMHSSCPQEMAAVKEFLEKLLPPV
# LYPLA1 inh: blocks human lysophospholipase 1, a PME1 counter-screen; O75608; recombinant LYPLA1, FP-Rh probe fluorescence polarization; inhibition, % at 5.9 µM; 320,000 tested, 0.16% active;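 active means inhibition above the mean of all tested compounds plus 3 SD, set per campaign, cut at about 14% in these data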;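 further: inhibitors block serine hydrolase probe labeling of LYPLA1 so polarization falls; 0% = enzyme with DMSO and 100% = wells lacking LYPLA1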
# GSTO1 counter: GSTO1 inhibition, counter-screen for RBBP9 inhibitors | recombinant GSTO1, activity-based probe fluorescence polarization | inhibition, % at 5.96 µM | 300,000 tested, 1.1% active | AID 1974 | P78417;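 active means inhibition above the campaign mean inhibition plus 3 SD, cut at about 35% in these data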;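 further: 0% = GSTO1-1 with DMSO and 100% = wells lacking GSTO1-1 enzyme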
# GSTO1 inh conf: GSTO1 (human) inhibition, confirmation; shares compounds with GSTO1 counter; recombinant GSTO1, probe fluorescence polarization; inhibition, % at 5.96 µM; 2,400 tested, 54% active; AID 2176;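 active means inhibition above the primary screen's cutoff, its mean inhibition plus 3 SD, cut at about 35% in these data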;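 further: loss of polarization as inhibitors block binding of rhodamine sulfonate ester activity probe; 0% = GSTO1 with DMSO and 100% = wells lacking GSTO1 enzyme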
# GSTO1 ABPP inh: blocks recombinant human glutathione S-transferase omega 1; AID 463110; shares compounds with GSTO1 counter; inhibition, % at 1 µM; recombinant GSTO1, gel ABPP SE-Rh probe fluorescence; 130 tested, 30% active;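 active means inhibition of the enzyme GSTO1 above about 75%, limit read from the data; inactive means inhibition below that limit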
# Numbers without * were called inactive; nt = no result shown.
SMILES,PME-1 inh,PAD4 inh,Fam108B inh,LYPLA2 inh,LYPLA1 inh,GSTO1 counter,GSTO1 inh conf,others
O=C(Nc1ccccc1O)c1ccc2c(c1)C(=O)N(N1C(=O)c3ccccc3C1=O)C2=O,4,0,0,7,0,2,nt,
O=c1c(=Nc2ccccc2O)c(=O)c2ccccc12,-1,-17,1,-3,-1,68*,25,
Cn1nc(C(=O)N2CCN(C(c3ccccc3)c3ccccc3)CC2)c2ccccc2c1=O,3,2,0,6,-1,-8,nt,
CCN(CC)c1ccc(N=Cc2ccc([N+](=O)[O-])o2)cc1,10,8,11,6,-3,73*,10,
O=C(CNC(=O)c1ccccc1)NCCc1ccc(O)c(O)c1,-2,4,-2,1,0,75*,7,
CCOc1ccc(/C=N/Nc2cc(C)nc(N3CCOCC3)n2)cc1,8,0,4,-3,-5,0,nt,
O=C1C(NS(=O)(=O)c2cccs2)=C(N2CCN(c3cccc(Cl)c3)CC2)C(=O)c2ccccc21,3,-12,10,16,3,50*,14,
CCN(CC)C(=O)CSc1nc2c(sc(=S)n2CC)c(=O)n1-c1ccccc1,9,3,0,-3,2,-6,nt,
O=C(NNC(=O)c1ccccc1O)c1ccc(NS(=O)(=O)c2ccc(F)cc2)cc1,-21,-2,0,-2,-4,48*,-1,
Cc1cc(C)c[n+](C2=C([O-])c3ccccc3C(=O)/C2=N\S(=O)(=O)c2cccs2)c1,9,-16,5,1,0,81*,88*,
Cc1ccc(O)c(N)c1,12,-11,nt,4,1,nt,nt,
Cc1ccc(Cl)cc1-c1ccc(C=Nc2ccc(N3CCOCC3)cc2)o1,1,7,2,6,-2,2,nt,
C=CCN(CC=C)Cc1c(O)ccc2c1oc(=O)c1ccccc12,5,0,-2,2,3,55*,29,
Nc1c(C(=O)NCc2ccc3c(c2)OCO3)c2nc3ccccc3nc2n1CCCN1CCOCC1,6,-15,6,1,-7,50*,-4,
CC(=O)Nc1ccc(Sc2ccccc2C(=O)O)cn1,2,-4,0,4,3,44*,25,
ClCc1cc2ccccc2nc1Cl,0,-6,0,-3,-3,43*,95*,GSTO1 ABPP inh=40
Cc1cc2c(NCc3ccccc3)ncnc2s1,-1,-3,4,8,0,3,nt,
C/C(=N\Nc1nc2ccccc2c(=O)n1O)c1ccco1,-1,-4,3,1,0,67*,25,
COc1ccc(Br)cc1CNc1ccc2[nH]c(=O)[nH]c2c1,5,-8,0,-4,4,-10,nt,
Cc1cccc([C@@H]2[C@@H]3C(=O)N(Cc4ccccc4)C(=O)[C@@H]3[C@]3(Cc4ccc(Cl)cc4)C(=O)N(c4cccc(Br)c4)C(=O)N23)c1,-1,-1,-11,2,-3,70*,2,
Cc1nnc(NC(=O)c2cc(-c3ccco3)nc3ccccc23)s1,-16,-8,11,-7,-5,40*,10,
O=C(N[C@@H](Cc1ccccc1)C(=O)O)c1ccc(C(F)(F)F)cc1,1,-2,-4,3,4,6,nt,
COc1ccc(NC(=O)NNC(=O)c2cc3ccccc3cc2O)cc1,-4,-8,3,7,-2,3,nt,
O=C(CNc1ccccc1Cl)c1ccc(Br)cc1,1,-3,0,7,-2,-1,nt,
Cc1c(C(=O)c2ccc(F)cc2F)c2ccccn2c1CCC#N,2,9,7,9,4,39*,4,
SMILES,PME-1 inh,PAD4 inh,Fam108B inh,LYPLA2 inh,LYPLA1 inh,GSTO1 counter,GSTO1 inh conf,others
Nc1ccc2nn(-c3cccc4ccccc34)nc2c1,8,2,7,-14,-11,61*,7,
COc1cc(/C=C/C(=O)OCC(=O)Nc2cc(C(F)(F)F)ccc2N2CCOCC2)ccc1O,-1,2,7,-3,-4,4,nt,
C/C(=N\Nc1cccc2cccnc12)c1ccc[nH]1,6,-2,8,-2,2,47*,3,
Nc1ccc(N(c2ccccc2)c2ccc(N)cc2)cc1,8,-7,8,4,-2,43*,9,
CCN(CC)C(=O)c1cc([N+](=O)[O-])cc2c1-c1ccc([N+](=O)[O-])cc1C2=C(C#N)C#N,5,-3,8,-2,-2,38*,25,
C=CCn1c(SCC(=O)c2ccc(O)c(O)c2)nnc1-c1cccnc1,-3,1,4,3,-2,40*,13,
CC[C@]12c3[nH]c4cc(CCC(=O)N(C)C)ccc4c3CCN1C(=O)[C@@H](CC(=O)NCc1ccco1)C[C@@H]2C(=O)N1CCN(C(=O)C2CC2)CC1,nt,-4,nt,nt,nt,nt,nt,
CC(Oc1cccc(Cl)c1)C(=O)N(C)CC(=O)Nc1ccc(N2CCOCC2)cc1 (centres undefined),3,-3,3,3,3,1,nt,
O=C(CCl)N(Cc1cc(=O)[nH]c2ccccc12)c1ccccc1,1,0,-4,3,-4,85*,92*,GSTO1 ABPP inh=54
COc1cccc(-c2nc(CCl)cs2)c1OC,2,-5,2,5,-1,61*,99*,GSTO1 ABPP inh=51
O=C(CCCn1c(SCC(=O)c2ccc(O)c(O)c2)nc2ccccc2c1=O)NCC1CCCO1 (centres undefined),3,-4,-3,2,0,44*,9,
CC1CCC(N2CCN(C(=O)c3ccccc3F)CC2)CC1 (centres undefined),-1,-2,4,-1,0,6,nt,
Cc1nc(-c2ccc(O)c(O)c2)cs1,-10,5,14,7,1,42*,7,
Cc1ccc(-n2nc3ccc(N)cc3n2)cc1Cl,10,3,0,-9,-1,44*,8,
Cc1ccc(S(=O)(=O)N(C)CC(=O)O/N=C(\N)c2cccc(Br)c2)cc1,0,-1,-4,9,0,-5,nt,
CCN(CC)CCNc1cc(C)nc2c1C(=O)C(=O)C=C2N1CCCCC1,-7,3,0,2,0,77*,45*,
Nc1ccc2c(c1)C(=O)c1ccccc1C2=O,5,-6,3,3,1,23,nt,
O=C1[C@@H]2[C@H]3CC[C@H](C3)[C@@H]2C(=O)N1O,-1,5,-2,1,0,1,nt,
COc1ccc(NC(=O)COc2ccc(N(C)S(=O)(=O)c3ccc(Cl)cc3)cc2)cc1OC,0,0,2,-8,-8,-12,nt,
COc1ccccc1NS(=O)(=O)c1cc(NC(=O)C2CCCO2)ccc1C (centres undefined),nt,-1,nt,nt,nt,nt,nt,
CC(CCc1ccccc1)NC(=O)C(Cc1ccccc1)NC(N)=O (centres undefined),-5,5,0,3,2,4,nt,
